Screen size: about 16,000 compounds; about 4,000 (25%) were called active. Inconclusive results (about 26%) are left out. These entries were drawn from the full list. Values without a mark were called inactive. Calls follow the shape of the dose curve; as a rule, active = well fitted curve in the direction sought with a large enough effect; inconclusive = small, poorly fitted or top-dose-only effect, or effect the other way; inactive = no such curve, though single readings can be large or run the other way. Peptide text beside a SMILES is read from it.
molecular target: Cytochrome P450 2C9 (Homo sapiens) (UniProt P11712); test: Cytochrome panel assay with activity outcomes; conditions: recombinant CYP, pro-luciferin dealkylation, luminescence, p450-cyp2c9; series mostly up to 57.1 µM
% is scaled to controls: 0 for no effect and ±100 for the full control effect.

Chain of Cytochrome P450 2C9 (Homo sapiens) (P11712 whole entry, looked up): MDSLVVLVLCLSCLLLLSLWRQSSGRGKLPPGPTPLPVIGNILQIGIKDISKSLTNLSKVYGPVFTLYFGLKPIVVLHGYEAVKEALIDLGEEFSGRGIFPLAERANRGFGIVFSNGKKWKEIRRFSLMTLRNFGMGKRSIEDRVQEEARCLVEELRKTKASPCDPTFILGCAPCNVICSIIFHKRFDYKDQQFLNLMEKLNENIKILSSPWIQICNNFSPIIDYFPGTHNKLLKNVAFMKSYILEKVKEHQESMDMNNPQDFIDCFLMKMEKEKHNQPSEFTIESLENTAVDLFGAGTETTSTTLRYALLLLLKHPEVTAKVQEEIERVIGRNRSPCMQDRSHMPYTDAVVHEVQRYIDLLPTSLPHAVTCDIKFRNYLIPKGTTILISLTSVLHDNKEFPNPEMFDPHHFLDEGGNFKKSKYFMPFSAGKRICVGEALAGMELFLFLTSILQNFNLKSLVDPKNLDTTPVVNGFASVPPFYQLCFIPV

SMILES | AC50 | activity, negative = inhibition
C=CC[C@@H]1C=C[C@H](O/N=C(\C)CCN2CCCc3nc(C)c(C)cc32)[C@H](CO)O1 |  | 3.93% [at 11.4 µM]
O=C1C2=CC[C@H]3C(=O)N(c4cccc(Oc5ccccc5)c4)C(=O)[C@@H]3[C@@H]2[C@H](O)[C@@H]2O[C@H]12 |  | 4.88% [at 11.4 µM]
CCC(Sc1nc2cc3c(cc2c(=O)n1Cc1ccco1)OCO3)C(=O)Nc1cccc(OC)c1 (centres undefined) | 2 µM (active) | 
Cl/C(=C\n1cncn1)c1ccc(Cl)cc1Cl | inactive | 
Cc1cc(C)c(-c2cc([C@H](C)O/N=C3/[C@H]4OC4[C@@H](O)[C@H]4[C@H]3CCn3c(=O)n(-c5ccccc5)c(=O)n34)on2)c(C)c1 (some centres undefined) |  | -29.1% [at 11.4 µM]
FC(F)(F)c1ccccc1-c1nc(NCCN2CCOCC2)c2ccccc2n1 |  | 12.6% [at 2.29 µM]
COC(=O)c1ccccc1Oc1c(F)c(F)nc(N2CCOCC2)c1F | 15.8 µM (active) | 
O=C(O)/C=C\C=C/c1ccc2c(c1)OCO2 |  | -5.25% [at 11.4 µM]
COc1ccc(-c2nc(-c3cccc(C)c3)nc(N3CCN(C)CC3)c2C#N)cc1 | 7.94 µM (active) | 
CC(=NCC(=O)O)c1ccccc1 |  | 2.4% [at 11.4 µM]
COc1cc(Cl)c(CC(=O)c2c[nH]c3ccccc23)cc1OC |  | -14.5% [at 11.4 µM]
C=CCNC(=O)c1onc(CSc2ccc(F)cc2)c1C(=O)O | 8.91 µM (active) | 
O=C(CSc1nc2ccccc2c(=O)n1NC(=O)Cc1ccccc1)NCc1ccccc1Cl | 0.398 µM (active) | 
Cc1noc(C)c1C(=O)OCC(=O)NC(c1ccccc1)c1ccccc1 | 11.2 µM (active) | 
COc1ccc(-c2nc3cnc(N4CCN(C)CC4)nc3n(CCc3ccccc3)c2=O)cc1 | inactive | 
COCc1nc2c([nH]1)c(=O)n(C)c(=O)n2CC(C)C | inactive | 
COc1ccc(-c2ccc(/C=C3\C(=O)N(c4ccccc4)N=C3c3ccccc3)o2)c([N+](=O)[O-])c1 | 2.51 µM (active) | 
CNc1cc(OC)c(C(=O)N[C@@H]2CCN(Cc3ccccc3)[C@H]2C)cc1Cl | inactive | 
c1ccc(-c2c3ccccc3nc3[nH]c4ccccc4c23)cc1 | 10 µM (active) | 
O=C(CCc1ccc(O)cc1)c1c(O)cc(O)cc1O | 12.6 µM (active) | 
CC(=O)[C@H]([C@@H](c1ccccc1)N1CCOCC1)N1CCOCC1 |  | -15.9% [at 11.4 µM]
CC(=O)N[C@@H](CC(=O)O)C(=O)N[C@@H](CCC(=O)O)C(=O)O (Ac-Asp-Glu-OH) | inactive | 
COc1ccc(C(=O)Nc2ccc3c(c2)nc(CN2CCN(C(C)=O)CC2)n3C)cc1 | inactive | 
Cc1noc(C)c1-c1nc(Nc2ccc(F)cc2)c2ccccc2n1 |  | -2.69% [at 2.29 µM]

SMILES | AC50 | activity, negative = inhibition
O=c1cc(-c2ccccc2)[nH]n1-c1ccc([N+](=O)[O-])cc1 | 10 µM (active) | 
CC(=O)N(CC(O)CN(C(C)=O)c1c(I)c(C(=O)NC[C@@H](O)CO)c(I)c(C(=O)NC[C@@H](O)CO)c1I)c1c(I)c(C(=O)NC[C@@H](O)CO)c(I)c(C(=O)NC[C@@H](O)CO)c1I | inactive | 
CCCCCCCOC1(c2ccccc2)OC(=O)c2ccccc21 (centres undefined) | 8.91 µM (active) | 
CCN1CCN(c2nn3c(=O)c4ccccc4nc3c3ccccc23)CC1 | inactive | 
CC(C)N(Cc1ccccc1)S(=O)(=O)c1n[nH]c(C(C)(C)C)n1 | 3.98 µM (active) | 
O=C(Nc1cccc(C(F)(F)F)c1)c1n[nH]c(Cn2cncn2)n1 | 4.47 µM (active) | 
Cc1noc(C)c1-c1ccc2ncnc(NCc3ccccc3)c2c1 |  | -8.92% [at 2.29 µM]
O=C(NCCCN1CCN(c2ccccc2F)CC1)C1CCC(=O)N1C1CCCCC1 (centres undefined) | inactive | 
O=C1CCCC2=C1C(c1ccc(OS(=O)(=O)c3ccc(Cl)cc3)cc1)C1=C(CCCC1=O)O2 | 7.08 µM (active) | 
CC(=O)O[C@@H](C)C[N+](C)(C)C | inactive | 
CC(C)(C)NC(=O)Cn1cnc([N+](=O)[O-])n1 | inactive | 
O=C(O)C[C@@H](C(=O)O)C1c2ccccc2-c2ccccc21 |  | -12.1% [at 11.4 µM]
COc1ccccc1CN1CC[C@@]2(CCCN(S(=O)(=O)c3ccccc3)C2)C1 | inactive | 
COCC(=O)N1CCC2(CC1)CCN(C(=O)Nc1cccc(F)c1)CC2 | inactive | 
CCN(CC)C(=O)C1CCCN(c2ccc([N+](=O)[O-])cc2/C=N/NC(=O)c2ccc([N+](=O)[O-])cc2)C1 (centres undefined) | 12.6 µM (active) | 
O=C(/C=C/c1cccc(Cl)c1)Nc1ccncc1 | 0.0447 µM (active) | 
Cc1ccc(Cn2nc(C)c(NC(=O)c3cc(-c4ccco4)on3)c2C)cc1 | 12.6 µM (active) | 
O=C(Nc1ccccc1)N1CCCC2(CCNCC2)C1 | inactive | 
CC1(C)O[C@@H]2C[C@H]3[C@H]4C[C@H](F)C5=CC(=O)CC[C@]5(C)[C@@H]4[C@H](O)C[C@]3(C)[C@]2(C(=O)CO)O1 | inactive | 
CCOc1cc(/C=N/NC(=O)CN2CCCCC2)ccc1OCc1ccccc1 | inactive | 
CC1CCN(S(=O)(=O)c2ccc3c(c2)C(=NO)c2cc(S(=O)(=O)N4CCC(C)CC4)ccc2-3)CC1 | 3.98 µM (active) | 
Cn1ccc2cc3c(cc21)CCN3C(=O)Nc1cccnc1 | inactive | 
CS(=O)(=O)Nc1ccc(S(=O)(=O)N2CCOCC2)cc1 | inactive | 
C[C@@]12CCC(=O)C=C1CC[C@H]1[C@H]3CC[C@](O)(C(=O)CO)[C@]3(C)CC(=O)[C@@H]12 | inactive | 

SMILES | AC50 | activity, negative = inhibition
COc1ccc(C2C(C(=O)N3CCOCC3)CCC(=O)N2c2ccc(OC)cc2)cc1 (centres undefined) | inactive | 
CCC1(C)Cc2c(sc3nnn(CC(=O)Nc4ccc(C)cc4)c(=O)c23)CO1 (centres undefined) | 11.2 µM (active) | 
c1ccc(CCN2CCN=C2Cc2ccccc2)cc1 |  | -8.28% [at 11.4 µM]
O=c1c2ccccc2c(-c2ccccc2)nn1Cc1ccc(Cl)cc1 | 8.91 µM (active) | 
COc1ccccc1NC(=O)CN1CCN(C2c3ccccc3-c3ccccc32)CC1 | 0.794 µM (active) | 
Cn1c([N+](=O)[O-])cnc1CN1CCN(CCO)CC1 |  | 8.6% [at 11.4 µM]
CC(C)N=c1cc2n(-c3ccc(Cl)cc3)c3ccccc3nc-2cc1Nc1ccc(Cl)cc1 | inactive | 
CCOc1ccc2nc3cc(N=Nc4ccc(N)nc4N)ccc3c(N)c2c1 |  | 1.7% [at 11.4 µM]
Cc1ccc(S(=O)(=O)N[C@H](CO)C(=O)O)cc1 |  | -14.1% [at 11.4 µM]
C/C(CCN1CCCCc2nc(C)c(C)cc21)=N\OC[C@@H](O)COCc1ccco1 |  | -10.7% [at 11.4 µM]
O=C(CCC(=O)OCc1ccc(C(=O)Oc2ccccc2)cc1)Nc1cccc2ccccc12 | 15.8 µM (active) | 
Cc1ccc(S(=O)(=O)N[C@H](C(=O)O)C(C)C)cc1 |  | -4.41% [at 11.4 µM]
Cc1cc(OC(=O)c2ccccc2Br)cc(=O)n1C | inactive | 
Nc1ncnc2c1ncn2[C@H]1O[C@@H](C(=O)OCCO)[C@@H](O)[C@H]1O |  | -1.34% [at 11.4 µM]
COCC(=O)N1CCC2(CCCN(c3ccncc3)C2)CC1 | inactive | 
CCNc1ncc2nc(C)c(=O)n(CCc3ccccc3)c2n1 | inactive | 
C[C@](N)(C(=O)O)c1ccc(-c2nn[nH]n2)cc1 | inactive | 
CN(C)C(=O)/N=N\C(=O)N(C)C | inactive | 
COCCCCC(=NOCCN)c1ccc(C(F)(F)F)cc1 | 3.98 µM (active) | 
Cc1cc(C(C)(C)C)c(O)c(C)c1CC1=NCCN1 | inactive | 
CNCCCC1c2ccccc2C=Cc2ccccc21 | inactive | 
OC[C@@H]1O[C@@H](n2cnc3c(SCc4ccccc4)ncnc32)[C@@H](O)[C@H]1O |  | 5.12% [at 11.4 µM]
CC(C)CO/N=C1/C[C@@H](O)[C@@H](O)[C@@H]2[C@@H]3C(=O)N([C@@H](C)c4ccccc4)C(=O)[C@H]3CC[C@@H]12 |  | -15.7% [at 11.4 µM]
CCCn1nc2cc(C(=O)NCc3ccccc3OC)ccc2c1OCC | inactive | 

SMILES | AC50 | activity, negative = inhibition
O=C(c1ccncc1)N1CCC[C@@]2(CCN(c3ccccc3)C2)C1 | inactive | 
CC1(C)CC(NCc2ccc3c(c2)OCO3)CCO1 (centres undefined) | inactive | 
Cc1nc(SCC(=O)c2ccc(Cl)s2)c2oc3ccccc3c2n1 | 0.447 µM (active) | 
CCOC(=O)c1sc(NC(=O)CSc2nc(C)cc(C)c2C#N)c(C#N)c1C | 1 µM (active) | 
Nc1nc(N)c2nn(-c3ccc(C(=O)O)cc3)nc2n1 |  | 7.68% [at 11.4 µM]
Fc1cccc(CSc2ncnc3c2ncn3[C@H]2CCCS2)c1 |  | 9.41% [at 11.4 µM]
CC(=O)NC(Cc1ccc(F)cc1)C(=O)O (centres undefined) | inactive | 
Oc1c(Br)cc(Br)cc1CN(Cc1cc(Br)cc(Br)c1O)C1CCCCC1 |  | -21.2% [at 11.4 µM]
CN(C(=O)C(Cl)Cl)c1ccc(OC(=O)c2ccco2)cc1 |  | 7.39% [at 25.6 µM]
Cc1ccc(C(=O)COC(=O)CNC(=O)Cc2ccccc2)cc1[N+](=O)[O-] | 14.1 µM (active) | 
O=C(c1cc(C(F)(F)F)cc(C(F)(F)F)c1)N1CCC[C@@]2(CCN(c3ncccn3)C2)C1 | inactive | 
Cc1ccc(C)c(CN2C(=O)C3CCCN3c3ccc(C#N)cc32)c1 (centres undefined) | 7.08 µM (active) | 
N#Cc1cccc(NC(=O)N2CCCC3(CCN(C(=O)c4cnccn4)CC3)C2)c1 | inactive | 
CCN1/C(=C/c2ccc3cccc(C)c3[n+]2CC)Sc2ccccc21 | inactive | 
CS(=O)(=O)Nc1cccc(-c2cncnc2NCc2cccnc2)c1 |  | -3.43% [at 2.29 µM]
C[C@@H](c1ccccc1)N1C(=O)[C@H]2[C@H]3[C@H](O)[C@H](O)C/C(=N/OCc4ccccc4)[C@H]3CC[C@@H]2C1=O |  | -20.1% [at 11.4 µM]
O=C(CCN1C(=O)S/C(=C\c2ccccc2)C1=O)Nc1ccc(S(=O)(=O)Nc2nccs2)cc1 | 1.58 µM (active) | 
C[N+](C)(C)CCOC(N)=O | inactive | 
CC1(c2ccccc2)NC(=O)N(CC(=O)NCCC2=CCCCC2)C1=O (centres undefined) | 25.1 µM (active) | 
C=CCNC(=O)c1cccn1-c1ccsc1C(=O)OC | inactive | 
Clc1ccc2c(N3CCC(CCC4CCN(c5ncnc6cc(Cl)ccc56)CC4)CC3)ncnc2c1 |  | -21% [at 11.4 µM]
Clc1ccccc1-c1nccc(NCCN2CCOCC2)n1 |  | 29.8% [at 2.29 µM]

Source: PubChem BioAssay AID1851 (National Center for Advancing Translational Sciences (NCATS), 2009)
